An excerpt weighted towards active compounds, which were near 3.9% of everything screened.
SUMO HTRF inh: inhibitors of in vitro SUMOylation cascade, primary screen, biochemical, HTRF, uHTS | HTRF SUMOylation assay, SAE1/SAE2 + UBC9 | SUMO-conjugating enzyme UBC9 (Homo sapiens), P63279 | AID 2006, 2009 | inhibition, % at 35 µM | 290,000 tested, 0.36% active; in the data active means inhibition above about 50%, passing the limit was not always enough
Target sequence (P63279 whole entry, looked up): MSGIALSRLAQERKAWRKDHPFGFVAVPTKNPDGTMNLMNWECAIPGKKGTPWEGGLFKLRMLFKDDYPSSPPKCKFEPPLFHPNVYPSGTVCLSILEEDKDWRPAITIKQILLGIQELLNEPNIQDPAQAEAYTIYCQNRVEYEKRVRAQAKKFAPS
NTR1 ag: agonists of human NTR1, primary screen, imaging, U2OS cells, beta-arrestin-GFP, high content; Neurotensin receptor type 1 (Homo sapiens), P30989; NTR1-U2OS beta-arrestin-GFP spot imaging, agonist mode; activation, % at 20 µM; 330,000 tested, 0.17% active; AID 493036, 2011;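 active means activation at or above 40% of the spot to cytoplasm intensity ratio, with at least 20 cells analyzed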;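 further: 0% = DMSO without peptide and 100% = 100 nM NTR1 peptide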
H9c2 protect: cardioprotection against H2O2-induced cell death, primary screen, uHTS, H9c2 cells, ATPLite luminescence; H9c2 cardiomyocytes, H2O2 injury protection, 2 h; 360,000 tested, 0.63% active; protection from H2O2 cell death, % at 20 µM; AID 588492, 2011;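 active means compounds giving at least 50% protection of heart cells from peroxide-induced death in the single-dose screen, raw or plate-pattern-corrected value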;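 further: 0% = DMSO wells with peroxide and 100% = DMSO wells without peroxide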
ALR H2O2 inh: inhibitors of human ALR sulfhydryl oxidase, primary screen, biochemical, H2O2 detection, HRP-luminol luminescence, single point. FAD-linked sulfhydryl oxidase ALR (Homo sapiens), P55789. inhibition, % (concentration not given with the values). purified ALR, DTT oxidation. 290,000 tested, 3.8% active;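 active means mean replicate inhibition above about 79%, with every replicate also reaching it, limit read from the data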
Target sequence (P55789 whole entry, looked up): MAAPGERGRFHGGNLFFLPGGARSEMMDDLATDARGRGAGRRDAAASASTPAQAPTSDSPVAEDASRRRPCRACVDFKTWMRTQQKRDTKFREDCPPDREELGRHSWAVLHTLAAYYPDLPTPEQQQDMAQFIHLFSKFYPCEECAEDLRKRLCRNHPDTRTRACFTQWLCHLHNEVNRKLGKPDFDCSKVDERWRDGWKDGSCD
An asterisk follows results filed as active.

Results for Nc1ccc(C(=O)Nc2nc3ccccc3s2)cc1 ?
SUMO HTRF inh: 4; NTR1 ag: -5; H9c2 protect: -8; ALR H2O2 inh: 94*

How did COc1ccc(CNC(=O)c2noc3c2CCCC3)cc1 do in these assays?
SUMO HTRF inh: 9; NTR1 ag: -2; H9c2 protect: 3; ALR H2O2 inh: -4

What do the screens show for `Cc1ccc(NC(=O)CN2C(=O)S/C(=C/c3ccc(-c4cccc(C(=O)O)c4)o3)C2=O)cc1`?
SUMO HTRF inh: 81*; H9c2 protect: 6

Results for CCCCc1ccc(NC(=O)CSc2nc(=O)n(CCN(CC)CC)c3c2CCCC3)cc1 ?
NTR1 ag: 10; H9c2 protect: -14; ALR H2O2 inh: 98*

What do the screens show for `C=CCOc1ccc(C=Nc2ccc(OC)cc2)c(O)c1`?
SUMO HTRF inh: 10; NTR1 ag: 2; H9c2 protect: 63*; ALR H2O2 inh: -8

Results for O=C1OCC(CO)(CO)N=C1NNc1cc(Cl)ccc1Cl ?
SUMO HTRF inh: 0; NTR1 ag: -3; H9c2 protect: 3; ALR H2O2 inh: 99*

How did COc1ccc(CCn2c(-c3ccco3)nc3ccccc3c2=O)cc1OC do in these assays?
SUMO HTRF inh: 4; NTR1 ag: 0; H9c2 protect: 49; ALR H2O2 inh: -3

Results for O=S(=O)(c1cccc2cccnc12)N1CCc2ccccc21 ?
SUMO HTRF inh: 10; NTR1 ag: 0; H9c2 protect: -15; ALR H2O2 inh: -1

Results for COc1ccccc1NS(=O)(=O)c1cc2c3c(c1)CC(=O)N3CCC2 ?
SUMO HTRF inh: 8; NTR1 ag: -1; H9c2 protect: -8; ALR H2O2 inh: 8

What do the screens show for `COc1c(F)c(F)c(C(=O)O)c(Nc2ccc(C)cc2C)c1F`?
SUMO HTRF inh: 1; NTR1 ag: 2; H9c2 protect: 6; ALR H2O2 inh: 97*

How did O=C(O)c1cc(-c2ccccc2)nc(-c2ccccc2)c1 do in these assays?
NTR1 ag: 0; H9c2 protect: 6

What do the screens show for `Cc1cc(=O)[nH]c(SCC(=O)Nc2ccc(C(=O)O)cc2)n1`?
SUMO HTRF inh: 15; NTR1 ag: 1; H9c2 protect: 0; ALR H2O2 inh: 99*

Results for COc1cc(Br)c(CNc2cc(C)ccc2C)cc1OC ?
SUMO HTRF inh: 4; NTR1 ag: 7; H9c2 protect: -17

How did C1=C(c2ccccc2)CCN(c2nc3ccccc3n3cnnc23)C1 do in these assays?
SUMO HTRF inh: 8; NTR1 ag: 6; H9c2 protect: 67*; ALR H2O2 inh: 95*

What do the screens show for `Cc1ccc2nc3c(c(Nc4ccccc4)c2c1)CCC3`?
SUMO HTRF inh: 23; NTR1 ag: 12; H9c2 protect: -5; ALR H2O2 inh: 97*

What do the screens show for `CC(=O)Nc1ccc(S(=O)(=O)NC(C)C(=O)NCCc2ccc(F)cc2)cc1` (stereo not given)?
SUMO HTRF inh: 4; NTR1 ag: 3; H9c2 protect: 0; ALR H2O2 inh: 98*

How did Cc1ccc(C(=O)NC(=S)NNC(=O)COc2ccc([N+](=O)[O-])cc2)cc1 do in these assays?
SUMO HTRF inh: -14; NTR1 ag: -1; H9c2 protect: 13; ALR H2O2 inh: 99*

What do the screens show for `CC(Oc1ccc(S(=O)(=O)N2CCCC2)cc1[N+](=O)[O-])C(=O)N(C)c1ccccc1` (stereo not given)?
NTR1 ag: 1; H9c2 protect: -1; ALR H2O2 inh: -5

What do the screens show for `O=C1OCc2ccc(NS(=O)(=O)c3ccc(C(F)(F)F)cc3)cc21`?
SUMO HTRF inh: -2; NTR1 ag: 1; H9c2 protect: 0; ALR H2O2 inh: 1

Results for O=C(O)CN1C(=O)/C(=C\c2cc(Br)ccc2OCc2ccc(F)cc2)SC1=S ?
SUMO HTRF inh: 35; NTR1 ag: 6; H9c2 protect: -2; ALR H2O2 inh: 66

Results for O=C1NC(c2ccc(Cl)c([N+](=O)[O-])c2)Nc2ccccc21 (stereo not given) ?
SUMO HTRF inh: 6; NTR1 ag: 5; H9c2 protect: 55*; ALR H2O2 inh: -2

Results for Cc1nc(S/C(=C/c2ccc(OCc3ccc(C(=O)O)cc3)cc2)C(=O)O)n[nH]1 ?
SUMO HTRF inh: 58*; NTR1 ag: 0; H9c2 protect: -7; ALR H2O2 inh: 6

Results for COc1ccc(N/N=C(\C#N)C(=N)N2CCCCC2)cc1 ?
SUMO HTRF inh: -2; NTR1 ag: 1; H9c2 protect: -11; ALR H2O2 inh: 99*

How did Cc1ccn2c(=O)nc(SCC(=O)Nc3ccc4c(c3)OCCO4)nc2c1 do in these assays?
NTR1 ag: -1; H9c2 protect: 7; ALR H2O2 inh: 97*

How did O=C(CN1C(=O)CCC1=O)Nc1nc(-c2ccc3ccccc3c2)cs1 do in these assays?
SUMO HTRF inh: 7; NTR1 ag: 1; H9c2 protect: -4

How did O=[N+]([O-])c1ccc(S(=O)(=O)c2ccccc2)nc1 do in these assays?
SUMO HTRF inh: 6; NTR1 ag: 16; H9c2 protect: -22; ALR H2O2 inh: 98*

How did Nc1nc(Nc2ccccc2)nc(NCc2ccccc2)c1[N+](=O)[O-] do in these assays?
SUMO HTRF inh: 1; NTR1 ag: 26; H9c2 protect: -22; ALR H2O2 inh: 86*

Results for COc1ccc2nc(/C=N/NC(=O)[C@H](CCSC)NC(=O)OC(C)(C)C)ccc2c1 ?
SUMO HTRF inh: 6; NTR1 ag: 4; H9c2 protect: -4; ALR H2O2 inh: -31

Results for Cc1ccc(Nc2c([N+](=O)[O-])c(=O)oc3ccccc23)cc1 ?
SUMO HTRF inh: 13; NTR1 ag: 1; H9c2 protect: -4; ALR H2O2 inh: -3

What do the screens show for `CCCCc1ccc(NC(=O)CSc2nc(=O)n(CCN(C)C)c3c2CCC3)cc1`?
NTR1 ag: 9; H9c2 protect: -15; ALR H2O2 inh: 98*

How did COc1ccnc(Oc2ccccc2)c1C(=O)N/C=N/OCc1ccc(F)cc1Cl do in these assays?
SUMO HTRF inh: -16; NTR1 ag: 7; H9c2 protect: 69*; ALR H2O2 inh: -1

Results for Cc1c(N2C(=O)c3ccc(Br)cc3C2=O)c(=O)n(-c2ccccc2)n1C ?
SUMO HTRF inh: 30; NTR1 ag: 2; H9c2 protect: -7; ALR H2O2 inh: 0

Results for CC(=O)c1ccc(N(C)C)cc1 ?
SUMO HTRF inh: 18; NTR1 ag: 0; H9c2 protect: -4; ALR H2O2 inh: -11

What do the screens show for `CCOc1ccc(-c2nnc(SCC(=O)N(CC)CC)n2N)cc1`?
SUMO HTRF inh: -12; NTR1 ag: 0; H9c2 protect: 4; ALR H2O2 inh: -3

How did O=C(/C(=C/O)N=Nc1ccccc1Cl)c1ccccc1 do in these assays?
SUMO HTRF inh: 6; NTR1 ag: 0; H9c2 protect: -15; ALR H2O2 inh: 4

What do the screens show for `O=C(CCc1ccccc1)NNC(=S)NC(=O)c1ccc(Cl)cc1`?
SUMO HTRF inh: -4; NTR1 ag: 1; ALR H2O2 inh: 99*
